Results reported in PubChem BioAssay (NCATS).
Records with an inconclusive call do not appear. Active and inactive are the calls of the source. The call rests on the fitted dose curve; in most records, active means well fitted activation curve with a large enough effect in the signal ratio, with a control signal flat (not every such curve was filed as active); inconclusive means small, poorly fitted or top-dose-only effect, or effect the other way, or a change in a side signal; inactive means flat fitted curve, though single readings scatter; the % refers to the signal ratio.

Assay: qHTS Assay for Identification of Small Molecule Agonists for Hypoxia Response Element Signaling Pathway (AID 914); on activation: % of control where 0% means no effect
Conditions: ME-180 (cervical carcinoma) HRE-bla reporter, beta-lactamase ratio, CoCl2, 17 h; activation: hits give high values
Method in brief: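 Cells were plated overnight, pin-dosed with compound in a titration series, co-stimulated with EC50 CoCl2 and incubated 17 hours at 37 degrees Celsius. CCF4 substrate was then loaded, and AC50 values came from the 460nm/530nm ratio.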
Potency means the concentration at half of the fitted maximal effect.

Potency, active:
CCc1ccc(-c2cn3nc(C)c(C)nc3n2)cc1 10 µM, COc1ccc(OC)c2c(N)c(C#N)c(C(F)(F)C(F)(F)F)nc12 10 µM, CCC(=O)Nc1c(C#N)c2nc3ccccc3nc2n1C1CCCCC1 10 µM, N=c1c(C(=O)NCc2ccccc2)cc2c(=O)n3ccccc3nc2n1Cc1ccco1 6.31 µM, CCCCn1cnc2c(c1=O)c1nc3ccccc3nc1n2Cc1ccc2c(c1)OCO2 12.6 µM, CCCCCNC(=O)c1c(N)n(/N=C/c2ccco2)c2nc3ccccc3nc12 7.94 µM, CCCCCCc1cc2cc(-c3nnc(-c4ccccc4O)o3)c(=O)oc2cc1O 3.16 µM, Cc1nnc2c(NC(C)C)nc3ccccc3n12 10 µM, CCc1cc(=O)oc2c(CN3CCCC3)c(O)c(Cl)cc12 7.94 µM, CCCc1cc(=O)oc2c(CN3CCN(C)CC3)c(O)c(Cl)cc12 5.01 µM, COCCNC(=O)c1c(N)n(/N=C/c2cccs2)c2nc3ccccc3nc12 10 µM

activation, inactive:
CCOC(=O)c1[nH]c2ccc(OC)cc2c1NC(=O)CCN1CCC(C)CC1 -29.8%, CC(C)OCCCn1c(=N)c(C(N)=S)cc2c(=O)n3ccccc3nc21 13.6%, CNc1oc(-c2ccccc2Cl)nc1C#N 10.7%, Cc1c(/C(O)=C2\C(=O)C(=O)N(CCCN(C)C)C2c2ccccc2)cnn1-c1ccccc1 (configuration not stated) 3.31%, CCCN(CCC)c1nc2ccccc2nc1C(C#N)C(=O)OC(C)COC (configuration not stated) -6.34%, COc1nc(N(C)S(=O)(=O)c2ccc(C)cc2)nc(C)c1Cl -6.79%, Cc1nc(Sc2cccn2C)c(C(F)(F)F)c(=O)[nH]1 6.77%, COc1ccc(-n2c(SCC(N)=O)nc3sc4c(c3c2=O)CCN(C)C4)cc1 -0.0215%, O=C(c1ccc(=O)oc1)N1CCOCC1 5.28%, CCOCCSc1nc2c(c(=O)[nH]c(=O)n2C)n1CCCc1ccccc1 6%, Cc1ccccc1C(=O)c1ccc2c(c1)n(C)c(=O)n2C -17.8%, CCc1nc(N2CCCC2)c(C#N)c2c1CCCC2 -12%, c1ccc2c(c1)NC(c1ccncc1)n1c-2nc2ccccc21 (configuration not stated) 15.3%, COC(=O)c1[nH]c2cc(OC)ccc2c1NC(=O)CCN1CCCC(C)(C)C1 10.2%, CCOC(=O)c1sc2c(c1C)c(=O)c(C(=O)OCC)cn2CC 16.2%, CCC1(C)Cc2c(sc3c2c(=O)n(C)c2nnc(SCc4ccc5c(c4)OCO5)n32)CO1 (configuration not stated) -18.9%, Cc1cccn2c(=O)c(/C=C(\C#N)S(=O)(=O)c3ccccc3)c(N3CCN(C)CC3)nc12 -11.6%, COc1ccc(C2=Nn3c(nnc3-c3ccccn3)SC2)cc1OC -20.2%, CCCN(CCC)C(=O)CC(c1ccc(F)cc1)c1ccco1 (configuration not stated) 13.9%, COc1cccc(/C(O)=C2/C(=O)C(=O)N(CCCN(C)C)C2c2cccc(Cl)c2)c1 (configuration not stated) 9.88%, CCN1CCN(c2nc3c(C)cccn3c(=O)c2/C=C(\C#N)S(=O)(=O)c2ccccc2)CC1 5.25%
